High-throughput results deposited in PubChem BioAssay by several laboratories.
Hits are enriched below; roughly 32% of the tested compounds scored in any of these assays.
CYP2C9 act = increases human cytochrome P450 2C9 activity | AID 1024 | P11712 | 96,000 compounds, 1.4% hits | recombinant CYP2C9, luciferin-H conversion, luminescence; stronger effect = higher value; factor 1 = untreated enzyme, 0 = blocked | activation factor at 5 µM;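 active = activation factor of 2 or more for CYP2C9 at a 5 µM dose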;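 note: 0 = sulfaphenazole-blocked wells and 1 = vehicle-only wells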
Target sequence (P11712 whole entry, looked up): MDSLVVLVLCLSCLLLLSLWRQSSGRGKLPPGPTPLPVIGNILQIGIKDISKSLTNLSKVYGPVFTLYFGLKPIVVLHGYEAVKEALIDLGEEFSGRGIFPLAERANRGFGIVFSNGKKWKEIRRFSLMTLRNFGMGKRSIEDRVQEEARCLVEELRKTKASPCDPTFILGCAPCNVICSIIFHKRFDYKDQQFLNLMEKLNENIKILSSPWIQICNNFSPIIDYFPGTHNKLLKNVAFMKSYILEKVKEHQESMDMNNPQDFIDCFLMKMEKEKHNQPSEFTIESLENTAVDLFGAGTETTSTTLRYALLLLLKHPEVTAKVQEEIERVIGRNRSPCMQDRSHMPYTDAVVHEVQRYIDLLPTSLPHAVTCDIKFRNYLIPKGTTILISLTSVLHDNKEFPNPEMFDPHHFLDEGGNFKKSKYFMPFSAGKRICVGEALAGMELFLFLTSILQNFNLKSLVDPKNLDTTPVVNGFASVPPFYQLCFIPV
PostGolgi yeast = growth inhibition of a yeast mutant, post-Golgi transport screen. AID 739. inhibition, % at 10 µM. 98,000 compounds, 0.9% hits. post-Golgi transport phenotypic cell assay;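 note: yeast cells grown in 1536-well plates; yeast grown about 18 h at 30C before absorbance read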
PostGolgi ctrl = inhibits growth of the yeast control strain; efflux-deficient yeast background strain, growth absorbance A615, 16 h; inhibition, % at 10 µM; 98,000 compounds, 5% hits; AID 738
CYP2C19 activ = activators of human cytochrome P450 2C19. AID 1025. 96,000 tested, under 10 active. activation factor at 5 µM. recombinant CYP2C19, luciferin-H EGE luminescence; stronger effect = higher value; 0 = fully inhibited enzyme, 1 = untreated enzyme. P33261;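 active = activation factor of at least 2 at 5 µM in the primary screen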;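 note: 0 = wells with 2.5 mM tranylcypromine and 1 = vehicle-only wells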
CYP2C19 inhib = blocks human cytochrome P450 2C19; CYP2C19 Supersomes, luciferin-H EGE luminescence, 30 min; inhibition, % at 5 µM; 96,000 compounds, 21% hits; AID 778;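 active = CYP2C19 inhibition above a set limit at 5 µM in the primary screen, cut at about 50% in these data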;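 note: plate controls were negative control wells for no effect and 2.5 mM tranylcypromine positive control for full effect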
CYP2C9 inhib = inhibitors of human CYP2C9 | P11712 | CYP2C9 Supersomes, luciferin-H conversion, luminescence | inhibition, % at 5 µM | 96,000 compounds, 20% hits;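 active = blocking of liver enzyme CYP2C9 beyond about 50% at 5 µM, limit read from the data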
An asterisk follows results filed as active; · = no result given. Cut-off read from the data, not from the text of the source, unless noted: active = inhibition above about 30%; inactive = the rest.

SMILES	CYP2C9 act	PostGolgi yeast	PostGolgi ctrl	CYP2C19 activ	CYP2C19 inhib	CYP2C9 inhib
CCOC(=O)c1cccc(NC(=O)CN2CCN(c3ccc(OC)cc3)CC2)c1	0.3	4	9	0.5	54*	73*
O=C1CC(c2ccc(F)cc2)C2=C(CCCC2=O)N1 (configuration not stated)	1.1	10	9	1	-4	-11
COc1ccccc1COCC(O)CNCC1(N2CCCCC2)CCCCC1 (configuration not stated)	1	19	29	1	1	5
O=C(NCc1ccccn1)C1CCN(S(=O)(=O)c2cccs2)CC1	1	-1	11	1	2	2
c1ccc2c(c1)[nH]c1c(N3CCCC3)ncnc12	1.1	13	11	1	3	-6
CCOC(=O)c1nn(-c2ccc(C)cc2)c(C)c1C(C)=O	1	15	4	0.1	88*	1
O=C(COC(=O)C1CC(=O)N(c2ccccc2)C1)c1ccccc1 (configuration not stated)	0.8	14	11	0.8	19	22
O=C(Nc1nccs1)c1ccc(Cl)c(S(=O)(=O)N2CCCCC2)c1	0.5	23	18	0.3	65*	53*
O=C(O)c1cc(-c2ccncc2)nc2ccc(S(=O)(=O)N3CCOCC3)cc12	0.4	9	10	0.9	7	60*
COc1ccc(NC(=O)C2C(=O)N(CCO)C3(C)CC2c2ccccc2O3)cc1 (configuration not stated)	1	2	1	1	2	-1
Cc1ccc(CNC(=O)CCCn2c(=O)c3ccccc3n(CC(=O)NC3CCCC3)c2=O)cc1	0.3	-2	26	0.7	31	75*
COc1ccc2nc(NC(=O)Cc3ccc(OC)c(S(=O)(=O)N4CCOCC4)c3)sc2c1	0.6	-3	-2	0.5	55*	38
COc1ccc(CCNC(=O)C2CCN(S(=O)(=O)c3cc(OC)ccc3OC)CC2)cc1	1.5	-2	-1	0.7	34	-50
CCOc1ccc(S(=O)(=O)Nc2ccccc2SC)c2cccnc12	0.3	8	2	1	3	71*
O=C(NNC(=O)c1ccccc1-n1cccc1)c1ccc(Cl)cc1	1.8	-8	4	1	-1	-78
COc1ccccc1CNC(=O)c1ccccc1NS(C)(=O)=O	0.3	-6	6	0.7	33	75*
COc1ccc(CCNC(=O)c2nc3ncccn3n2)cc1OC	0.9	-11	2	1	5	10
O=C(c1ccco1)N1CCN(C(=O)N2c3ccccc3Sc3ccccc32)CC1	1	-3	44*	0.7	32	-3
O=Cc1ccc2noc(-c3ccc(F)cc3)c2c1	0.9	8	14	0.6	39	7
CCOC(=O)c1ccc(NC(=S)NCCc2ccccc2)cc1	0.3	4	4	0.6	38	66*
COc1ccc(C2CC(C(F)(F)F)n3nc(C(=O)Nc4ccc5c(c4)OCO5)cc3N2)cc1 (configuration not stated)	0.6	-3	1	0.9	11	38
C=CCNc1ncnc2c1[nH]c1ccc(Cl)cc12	0.4	1	5	0.7	34	64*
O=C(CSc1n[nH]c(C2CCCC2)n1)NC1CCCC1	1	23	18	1.1	-8	-2
CCOC(=O)c1c(C)[nH]c(C(=O)CSc2nnnn2-c2ccc(C)cc2)c1C	0.6	-15	9	0.5	54*	36
C=CCn1c(SCC(O)Cn2c3ccccc3c3ccccc32)nnc1-c1ccco1 (configuration not stated)	0.1	-8	46*	0	98*	90*
SMILES	CYP2C9 act	PostGolgi yeast	PostGolgi ctrl	CYP2C19 activ	CYP2C19 inhib	CYP2C9 inhib
CCOC(=O)c1c(N)n(C2CC(C)(C)NC(C)(C)C2)c2nc3ccccc3nc12	0.9	0	24	1	-1	8
CN(Cc1nc(-c2cccnc2)no1)S(=O)(=O)c1ccc2ccccc2c1	0.7	3	11	0.1	86*	27
O=c1oc2ccccc2cc1-c1csc(NN=C2CCCCC2)n1	0.2	4	-3	0.1	86*	78*
O=c1c2c(nc(NCCO)n1CC1CCCCC1)-c1ccccc1CC21CCCC1	0	18	23	0.1	93*	100*
Cc1ccc2c(c1)cc(CN(Cc1ccc3c(c1)OCO3)S(=O)(=O)c1ccccc1)c1nnnn12	0.3	7	11	0.2	80*	69*
COc1ccc(C2C(C(=O)OCC3CCCO3)=C(C)NC3=C2C(=O)CC(c2ccco2)C3)cc1O (configuration not stated)	0.7	-19	20	0.8	18	33
O=C(CCc1ccccc1)NNC(=O)C12CC3CC(CC(C3)C1)C2	1	-6	-2	1.1	-9	4
COc1ccc2[nH]c(=O)c(CN(Cc3cccs3)Cc3nnnn3Cc3ccccc3)cc2c1	0.9	11	2	0.9	5	13
O=C(NC1c2ccccc2-c2ccccc21)N1CCOCC1	1.1	·	·	0.9	10	-8
CCOC(=O)c1cc(-c2cccnc2)nn1-c1ccccn1	0.9	4	-5	0.8	24	8
COc1ccc(N(C(=O)COc2ccccc2OC)S(=O)(=O)c2ccc(C)cc2)cc1	0.5	-5	4	0.6	40	52*
CCOC(=O)N1CCN(C(=O)c2ccc3c(=O)n(Cc4ccc(Cl)cc4)c(=S)[nH]c3c2)CC1	0.5	-7	2	0.6	41	52*
O=C(CSc1nc2ncc(Br)cc2[nH]1)Nc1ccc2c(c1)OCO2	0	-1	-2	0.3	72*	96*
N#Cc1ccc(CSc2nnc(-c3ccccc3)n2Cc2ccco2)cc1	0.6	1	15	0.9	12	42
Cc1cccc(CC(=O)OCn2nnc3ccccc3c2=O)c1	1.1	-1	1	0.7	33	-10
COc1ccc(CCNC(=O)CCCn2c(SCC#N)nc3ccccc3c2=O)cc1OC	0.4	4	2	0.6	39	65*
COc1ccc(C2=C(O)C(C)N(c3ccccc3)C2=N)cc1OC (configuration not stated)	1.3	1	5	1.1	-12	-26
C=CCNc1nc(N(c2ccccc2)c2ccccc2)nc(-n2ccnc2)n1	0.9	-1	35*	0.6	44	13
CCOC(=O)c1cnn2c(C(F)F)cc(C3CC3)nc12	·	-5	3	·	·	·
CCOC(=O)c1oc2ccccc2c1NC(=O)c1ccc(Cl)s1	1	1	0	1.1	-7	2
CC(C)(C)SCCNC(=O)CSCc1ccc([N+](=O)[O-])cc1	0.8	2	5	1	-1	24
O=C(NCc1ccco1)c1cnn2c(C(F)F)cc(-c3ccccc3)nc12	0.4	21	10	1	1	58*
